The other results are listed elsewhere or left out. Inconclusive results are not listed. The source made the active and inactive calls.
Experiments:
[1] = biological target: Solute carrier family 12 member 5 (Homo sapiens) (UniProt Q9H2X9); experiment: KCC2 modulators in sodium-free buffer, confirmation, cell-based, HEK293 KCC2, thallium flux, secondary assay (AID 1713;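 active = thallium flux slope above the same plate's solvent-only control mean plus 3 SD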); conditions: FluoZin2 fluorescence, at 10 µM, stronger effect = higher value
Chain of Solute carrier family 12 member 5 (Homo sapiens) (Q9H2X9 whole entry, looked up): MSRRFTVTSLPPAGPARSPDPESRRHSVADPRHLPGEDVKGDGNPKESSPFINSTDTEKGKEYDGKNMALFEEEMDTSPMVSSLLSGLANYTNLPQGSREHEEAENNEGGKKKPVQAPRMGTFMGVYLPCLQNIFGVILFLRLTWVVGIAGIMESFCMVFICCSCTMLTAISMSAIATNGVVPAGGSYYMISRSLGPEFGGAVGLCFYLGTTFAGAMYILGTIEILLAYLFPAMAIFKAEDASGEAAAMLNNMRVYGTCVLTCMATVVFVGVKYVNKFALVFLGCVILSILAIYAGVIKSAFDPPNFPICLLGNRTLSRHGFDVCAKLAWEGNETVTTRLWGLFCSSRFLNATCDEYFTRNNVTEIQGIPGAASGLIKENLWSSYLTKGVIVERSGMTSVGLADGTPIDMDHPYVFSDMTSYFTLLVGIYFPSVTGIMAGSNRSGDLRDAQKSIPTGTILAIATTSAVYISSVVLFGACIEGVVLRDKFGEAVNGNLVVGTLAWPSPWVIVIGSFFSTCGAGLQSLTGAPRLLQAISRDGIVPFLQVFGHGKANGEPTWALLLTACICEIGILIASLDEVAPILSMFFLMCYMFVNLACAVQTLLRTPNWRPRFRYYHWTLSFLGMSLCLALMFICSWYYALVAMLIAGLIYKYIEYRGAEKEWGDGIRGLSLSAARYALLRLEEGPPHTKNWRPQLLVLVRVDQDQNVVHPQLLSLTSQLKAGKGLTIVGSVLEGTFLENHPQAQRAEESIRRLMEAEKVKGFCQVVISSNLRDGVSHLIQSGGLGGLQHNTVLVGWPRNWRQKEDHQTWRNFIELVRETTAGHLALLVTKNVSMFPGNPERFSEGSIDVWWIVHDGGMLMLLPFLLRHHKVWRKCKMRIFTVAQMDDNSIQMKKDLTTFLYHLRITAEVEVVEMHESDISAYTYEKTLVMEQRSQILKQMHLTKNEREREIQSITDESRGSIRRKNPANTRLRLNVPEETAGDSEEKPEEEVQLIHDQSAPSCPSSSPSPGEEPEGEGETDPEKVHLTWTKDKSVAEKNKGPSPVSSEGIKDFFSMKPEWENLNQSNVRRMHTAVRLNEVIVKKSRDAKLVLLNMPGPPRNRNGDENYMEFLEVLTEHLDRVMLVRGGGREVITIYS

[2] = PubChem AID 1714; conditions: HEK293-KCC2 + bumetanide/ouabain, thallium flux FluoZin2; at 10 µM; stronger effect = higher value;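 also: raw slope of fluorescence over initial fluorescence between 10 and 20 s after thallium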
[3] = biological target: Solute carrier family 12 member 5 (Homo sapiens) (UniProt Q9H2X9); experiment: KCC2 modulators without ouabain present, confirmation, cell-based, HEK293 KCC2, thallium flux, FluoZin2, secondary assay 2 (AID 1715); conditions: HEK293-KCC2, thallium flux FluoZin2 fluorescence; at 10 µM; actives lie on both sides; F/F0 rise rate, 10–20 s post-thallium;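 also: raw slope with 0.1% DMSO as baseline and bumetanide as block control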
[4] = thallium flux modulation in parental HEK cells, confirmation, counter-screen for KCC2 modulator project, cell-based, counterscreen 1 (AID 1716;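 active = thallium flux rate significantly above the same plate's solvent-only control wells, beyond their mean plus 3 SD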); conditions: HEK293 parental cells, thallium flux FluoZin2, ouabain; at 10 µM; baseline-ratio fluorescence slope, 10–20 s after thallium
[5] = biological target: Solute carrier family 12 member 5 (Homo sapiens) (UniProt Q9H2X9); experiment: KCC2 inhibitors and activators, ouabain retest, confirmation, HEK-KCC2 cells (AID 1717;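 active = thallium flux slope beyond 3 SD from same-plate DMSO control mean in most replicates, usually higher, sometimes lower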;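 also: slope of initial-normalized fluorescence between seconds 10 and 20 after thallium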); conditions: HEK293-KCC2, thallium flux FluoZin2 fluorescence, at 10 µM, bidirectional: low = inhibitor, high = activator
[6] = native HEK Tl+ uptake effects, second counter-screen – HEK cells, counterscreen 2, counter-screen for KCC2 modulator project, confirmation (AID 1718;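 active = thallium flux slope above the same plate's solvent-control mean plus 3 SD in both duplicate wells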;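 also: run without ouabain in cells lacking the KCC2 cotransporter; slope of fluorescence scaled to its starting value between 10 and 20 s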); conditions: HEK293 parental, thallium flux FluoZin-2 fluorescence slope; at 10 µM
[7] = inhibitors of TNFa-induced NFkB p65 translocation, primary screen, imaging, HUVEC, MLSMR starter and 10KST1 sets (AID 438;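 active = inhibition above 20% together with a positive visual image hit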;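 also: compound added about 3h40 before a 20 min TNFalpha stimulation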;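 as to inhibition: signal is the nuclear over cytoplasmic p65 intensity ratio per well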); conditions: HUVEC TNFa-induced p65 nuclear translocation; cell count: measured here: nuclei count (cytotoxicity indicator), at 2.08 µM; inhibition: at 2 µM, stronger effect = higher value, 0% TNFa-plus-vehicle, 100% no-TNFa wells
[8] = inhibitors of mutant huntingtin aggregation, primary screen, imaging, exon1htt(103Q)mCFP cells, high-content imaging (AID 483;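 active = visual image review flags a hit and inhibition of aggregation exceeds 20%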;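 also: compound exposure lasted 3 days before fixation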;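 as to nuclei count: percent of the per-plate median nuclei count of sample wells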); conditions: exon1htt(103Q)mCFP cell line, aggregate imaging, at 2 µM; inhibition of aggregation: stronger effect = higher value; nuclei count: measured here: cell count, toxicity
[9] = inhibitors of E-selectin induction by TNFa, primary screen, imaging, HUVEC, immunofluorescence, MLSMR starter and 10KST1 sets (AID 487;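 active = visually confirmed hit in the image check and inhibition above 20%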;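 as to inhibition: signal is fraction of cell area covered by stained E-selectin grains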;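 as to nuclei count: 100% = median nuclei count of all wells on the same plate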); conditions: HUVEC TNFalpha-induced E-selectin immunofluorescence imaging, at 2 µM; inhibition: stronger effect = higher value; nuclei count: measured here: cell number, toxicity
[10] = DUSP6 inhibitors restoring Erk phosphorylation by chemical complementation, primary imaging in DUSP6-transfected HeLa (AID 609;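 active = compounds giving at least 50% inhibition in the cell-based MKP-3 phosphatase rescue imaging test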;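 as to inhibition: phospho-Erk level distribution per well compared with pooled transfected vehicle control wells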); conditions: HeLa MKP-3 transfected, phospho-Erk imaging KS statistic, at 10 µM, cells stimulated with TPA for 15 min
[11] = biological target: Dual specificity protein phosphatase 6 (Homo sapiens) (UniProt Q16828); experiment: as above; conditions: HeLa MKP-3 transfected, phospho-Erk imaging KS statistic; at 10 µM; stronger effect = higher value; cells stimulated with TPA for 15 min
Chain of Dual specificity protein phosphatase 6 (Homo sapiens) (Q16828 whole entry, looked up): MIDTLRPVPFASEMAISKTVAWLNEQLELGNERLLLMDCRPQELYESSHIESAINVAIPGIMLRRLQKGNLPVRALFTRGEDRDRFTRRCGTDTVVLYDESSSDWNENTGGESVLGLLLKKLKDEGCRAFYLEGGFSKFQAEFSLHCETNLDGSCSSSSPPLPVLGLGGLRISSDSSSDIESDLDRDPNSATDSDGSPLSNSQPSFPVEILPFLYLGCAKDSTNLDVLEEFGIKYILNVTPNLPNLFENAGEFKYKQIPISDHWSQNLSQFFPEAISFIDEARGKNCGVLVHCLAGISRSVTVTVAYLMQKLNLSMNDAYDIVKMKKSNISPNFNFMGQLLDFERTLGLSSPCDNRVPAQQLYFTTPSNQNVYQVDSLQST

[12] = biological target: Voltage-gated potassium channel subunit beta-2 (Rattus norvegicus) (UniProt P62483); experiment: KvBeta enzyme negative modulators, primary screen, biochemical, NADPH fluorescence (AID 622;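 active = fluorescence slope higher than the sample average by over 3 SD, cut at about -0.22 in these data, passing the limit was not always enough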;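 also: slope of raw intensity against log time taken from 70 to 1610 s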); conditions: recombinant KvBeta, 4-cyanobenzaldehyde reduction, at 10 µM, stronger effect = higher value
Chain of Voltage-gated potassium channel subunit beta-2 (Rattus norvegicus) (P62483 whole entry, looked up): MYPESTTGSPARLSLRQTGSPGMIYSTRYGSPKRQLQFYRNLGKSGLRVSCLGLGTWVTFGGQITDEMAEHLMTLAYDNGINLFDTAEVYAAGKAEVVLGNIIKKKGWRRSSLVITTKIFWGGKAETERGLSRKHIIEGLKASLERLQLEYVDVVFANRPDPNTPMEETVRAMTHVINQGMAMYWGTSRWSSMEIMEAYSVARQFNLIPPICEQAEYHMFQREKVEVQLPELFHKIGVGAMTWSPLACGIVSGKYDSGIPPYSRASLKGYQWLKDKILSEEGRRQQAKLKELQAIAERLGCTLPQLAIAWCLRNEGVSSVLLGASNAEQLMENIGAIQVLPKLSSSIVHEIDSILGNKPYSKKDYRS

[13] = biological target: Voltage-gated potassium channel subunit beta-2 (Rattus norvegicus) (UniProt P62483); experiment: KvBeta positive modulators, primary screen, biochemical, NADPH fluorescence (AID 623;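 active = NADPH fluorescence slope more negative than the mean of all samples by about 3 SD, 99.7% confidence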;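 also: fluorescence intensity change per second fitted from 20 to 320 s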); conditions: Recombinant KvBeta, NADPH fluorescence decrease slope, 10 min; at 10 µM; stronger effect = lower value
[14] = biological target: Muscarinic acetylcholine receptor M4 (Homo sapiens) (UniProt P08173); experiment: compounds altering M4/GIRK thallium flux, either direction, primary screen, M4 allosteric agonist project, cell-based, HEK293 M4/GIRK, BTC-AM (AID 625;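 active = fluorescence slope after compound addition differing from the mean of all tested samples at 99.7% confidence, mostly higher but some lower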;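 also: thallium influx through GIRK channels coupled to M4 in HEK293 cells with BTC-AM dye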); conditions: at 10 µM, actives lie on both sides
Chain of Muscarinic acetylcholine receptor M4 (Homo sapiens) (P08173 whole entry, looked up): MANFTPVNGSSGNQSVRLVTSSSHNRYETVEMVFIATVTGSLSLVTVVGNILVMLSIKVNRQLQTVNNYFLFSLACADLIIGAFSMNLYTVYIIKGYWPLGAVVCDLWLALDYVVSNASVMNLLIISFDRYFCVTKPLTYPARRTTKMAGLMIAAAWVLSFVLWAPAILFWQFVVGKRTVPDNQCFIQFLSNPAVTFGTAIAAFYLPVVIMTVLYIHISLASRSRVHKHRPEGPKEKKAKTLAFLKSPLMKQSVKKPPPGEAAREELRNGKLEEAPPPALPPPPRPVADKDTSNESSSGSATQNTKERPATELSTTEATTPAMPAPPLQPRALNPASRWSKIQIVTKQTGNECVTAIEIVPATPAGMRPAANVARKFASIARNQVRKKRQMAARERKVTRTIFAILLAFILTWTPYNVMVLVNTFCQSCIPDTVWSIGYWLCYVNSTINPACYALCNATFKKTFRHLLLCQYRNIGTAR

[15] = inhibitors of larval lipid processing in zebrafish, primary screen, whole organism, PED6 fluorescence, gall bladder and intestine (AID 686;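 active = a full or partial loss of lipid-probe fluorescence in the fish gall bladder, intestine or both, judged by eye; inactive = no fluorescence loss, or compound toxic to the fish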;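 also: larvae 5 to 7 days old with five fish per well; signal comes from phospholipase A2 cleavage of quenched PED6 carried via bile; overnight exposure to compound and PED6 before scoring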); conditions: Zebrafish larvae PED6 lipid processing, fluorescence scoring; screened at 20 µM (by protocol)
[16] = inhibitors of Chlamydomonas gravitaxis, primary screen, whole organism, Chlamydomonas reinhardtii, WT vs cilia-less mutant, absorbance, 96-well (AID 463189;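 active = inhibition at or above 50% relative to wild type and mutant plate controls; inactive = inhibition below 50%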;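 also: 0% = wild type cc124 cells in DMSO and 100% = ciliumless bld1 mutant cells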); conditions: OD600 absorbance, 2 days, at 10 µM, stronger effect = higher value
[17] = inhibitors of Sendai virus-induced IRF3 signaling, primary screen, TLR/RLR signaling modifier project, cell-based, Sendai virus stimulus, luciferase, 10K MLSCN set (AID 602276;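 active = inhibition at or above 50% at 10 µM; inactive = inhibition below 50%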;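 also: firefly luciferase from ISG56 promoter only with Renilla not read in this screen; 0% = Sendai virus plus DMSO and 100% = medium plus DMSO without virus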); conditions: HEK293 RL24 IRF3 luciferase reporter, at 10 µM, stronger effect = higher value
[18] = inhibitors of poly I:C-induced TLR3 signaling, primary screen, cell-based, poly I:C stimulus, luciferase, 10K MLSCN set (AID 602277;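 active = inhibition of the reporter signal at or above 50%; inactive = inhibition below 50%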); conditions: HEK293-TLR3 RL24 IRF3 luciferase reporter, at 10 µM, stronger effect = higher value
[19] = measured here: cell density z-score
[20] = measured here: nuclear c-Myc green intensity z-score
[21] = measured here: nuclear pErk red intensity z-score, stronger effect = higher value

CCOC(=O)CSc1nnc(CNC(=O)c2cccs2)n1-c1ccccc1
inactive: normalised thallium flux (F/F0 slope) [1] 0.00872 | normalized thallium flux [2] 0.00583 | normalized thallium flux [3] 0.0307 | thallium flux rate (normalised fluorescence) [4] 0.00776 | raw Tl+ flux slope (below DMSO = inhibition, above = activation) [5] 0.0178 | thallium flux slope [6] 0.0106

O=C(NC(=S)N1CCc2ccccc21)c1ccco1
active: normalised thallium flux (F/F0 slope) [1] 0.00899 | normalized thallium flux [2] 0.0451 | normalized thallium flux [3] 0.0395 | thallium flux rate (normalised fluorescence) [4] 0.0311 | raw Tl+ flux slope (below DMSO = inhibition, above = activation) [5] 0.0407 | thallium flux slope [6] 0.0243

CCOc1ccccc1C1CC(c2ccc(Cl)cc2)Nc2nc(N)nn21 (centres undefined)
inactive: normalised thallium flux (F/F0 slope) [1] 0.0061 | normalized thallium flux [2] 0.00475 | normalized thallium flux [3] 0.0277 | thallium flux rate (normalised fluorescence) [4] 0.00745 | raw Tl+ flux slope (below DMSO = inhibition, above = activation) [5] 0.0177 | thallium flux slope [6] 0.00975

Cc1ccc(OCC(=O)NNC(=S)NCc2ccccc2)cc1
inactive: normalised thallium flux (F/F0 slope) [1] 0.00584 | normalized thallium flux [3] 0.0307 | raw Tl+ flux slope (below DMSO = inhibition, above = activation) [5] 0.0206
active: normalized thallium flux [2] 0.0196 | thallium flux rate (normalised fluorescence) [4] 0.0156 | thallium flux slope [6] 0.0162

c1cncc(-c2nnc3n2C2(CCCCC2)Cc2ccccc2-3)c1
inactive: normalised thallium flux (F/F0 slope) [1] 0.0161 | normalized thallium flux [2] 0.00468 | normalized thallium flux [3] 0.0275 | thallium flux rate (normalised fluorescence) [4] 0.00718 | raw Tl+ flux slope (below DMSO = inhibition, above = activation) [5] 0.0153 | thallium flux slope [6] 0.00983

O=C(Nc1nnc(C2COc3ccccc3O2)o1)c1ccc(F)cc1 (centres undefined)
active: normalised thallium flux (F/F0 slope) [1] 0.0197 | normalized thallium flux [2] 0.06 | thallium flux rate (normalised fluorescence) [4] 0.0287 | raw Tl+ flux slope (below DMSO = inhibition, above = activation) [5] 0.0495 | thallium flux slope [6] 0.0126
inactive: normalized thallium flux [3] 0.032

Cc1cs/c(=N\N=C\c2ccc(O)cc2)n1Cc1ccco1
inactive: normalised thallium flux (F/F0 slope) [1] 0.00586 | normalized thallium flux [2] 0.00375 | thallium flux rate (normalised fluorescence) [4] 0.00654 | raw Tl+ flux slope (below DMSO = inhibition, above = activation) [5] 0.0162 | thallium flux slope [6] 0.0101
active: normalized thallium flux [3] 0.0253

C=CCn1c(=S)[nH]c2scc(-c3ccco3)c2c1=O
active: normalised thallium flux (F/F0 slope) [1] 0.0122 | normalized thallium flux [2] 0.0771 | normalized thallium flux [3] 0.0916 | thallium flux rate (normalised fluorescence) [4] 0.0914 | raw Tl+ flux slope (below DMSO = inhibition, above = activation) [5] 0.0814 | thallium flux slope [6] 0.0843

COc1ccc(C(=O)NC2(C(F)(F)F)NC(=O)N(CCCc3ccccc3)C2=O)c(OC)c1OC (centres undefined)
active: raw Tl+ flux slope (below DMSO = inhibition, above = activation) [5] 0.0134
inactive: normalised thallium flux (F/F0 slope) [1] 0.00692 | normalized thallium flux [2] 0.00586 | normalized thallium flux [3] 0.0307 | thallium flux rate (normalised fluorescence) [4] 0.00683 | thallium flux slope [6] 0.0109

COc1cccc(CNC(=O)Cc2csc(Nc3nc(=S)[nH]c4ccccc34)n2)c1
inactive: normalised thallium flux (F/F0 slope) [1] 0.0104 | normalized thallium flux [3] 0.0329
active: normalized thallium flux [2] 0.0662 | thallium flux rate (normalised fluorescence) [4] 0.0306 | raw Tl+ flux slope (below DMSO = inhibition, above = activation) [5] 0.0519 | thallium flux slope [6] 0.0141

COC(=O)c1cccnc1NC(=S)NC(C)C
active: normalised thallium flux (F/F0 slope) [1] 0.0244 | normalized thallium flux [2] 0.0413 | thallium flux rate (normalised fluorescence) [4] 0.035 | raw Tl+ flux slope (below DMSO = inhibition, above = activation) [5] 0.0394 | thallium flux slope [6] 0.0178
inactive: normalized thallium flux [3] 0.0368

CNC(=O)/C(=C\C=C\c1ccccc1)NC(=O)c1ccc([N+](=O)[O-])cc1
active: normalized thallium flux [3] 0.0219 | raw Tl+ flux slope (below DMSO = inhibition, above = activation) [5] 0.0141
inactive: normalised thallium flux (F/F0 slope) [1] 0.00733 | normalized thallium flux [2] 0.00498 | thallium flux rate (normalised fluorescence) [4] 0.00796 | thallium flux slope [6] 0.0103

COc1cc(NC(=O)c2ccccc2NS(=O)(=O)c2ccc(Cl)s2)cc(OC)c1
inactive: normalised thallium flux (F/F0 slope) [1] 0.00642 | normalized thallium flux [2] 0.00732 | normalized thallium flux [3] 0.0336 | thallium flux rate (normalised fluorescence) [4] 0.00377 | thallium flux slope [6] 0.0111
active: raw Tl+ flux slope (below DMSO = inhibition, above = activation) [5] 0.0161

C(=N\n1cnnc1)/c1cccnc1
115%: nuclei count [9]
581: cell count [7]
0.785: z-score [10, 19]
76.7%: nuclei count [8]
-0.718: z-score [10, 20]
0.742: z-score [10, 21]
inactive: inhibition [7] 0.9% | inhibition of aggregation [8] 18.4% | inhibition [9] -64.9% | inhibition [11] 1.42% | fluorescence slope [12] -0.457 | NADPH fluorescence slope [13] -0.000114 | fluorescence slope [14] 0.00428 | outcome [15] | normalised thallium flux (F/F0 slope) [1] 0.0086 | normalized thallium flux [2] 0.00647 | normalized thallium flux [3] 0.0321 | thallium flux rate (normalised fluorescence) [4] 0.0072 | raw Tl+ flux slope (below DMSO = inhibition, above = activation) [5] 0.021 | thallium flux slope [6] 0.0101 | inhibition [16] 0.59% | inhibition [17] -11.4% | inhibition [18] -7.31%

CCNCc1cc2cc(C)ccc2[nH]c1=O
132%: nuclei count [9]
118%: nuclei count [8]
596: cell count [7]
-1.49: z-score [10, 20]
0.581: z-score [10, 19]
inactive: inhibition [7] -5.2% | inhibition of aggregation [8] 1.8% | inhibition [9] -107% | inhibition [11] 2.71% | fluorescence slope [12] -0.515 | NADPH fluorescence slope [13] -4.8e-05 | fluorescence slope [14] 0.00569 | outcome [15] | normalised thallium flux (F/F0 slope) [1] 0.00875 | normalized thallium flux [2] 0.00485 | normalized thallium flux [3] 0.034 | thallium flux rate (normalised fluorescence) [4] 0.00817 | raw Tl+ flux slope (below DMSO = inhibition, above = activation) [5] 0.0185 | thallium flux slope [6] 0.0111 | inhibition [16] 9.6% | inhibition [17] 3.24% | inhibition [18] 16.9%
-1.38: z-score [10, 21]

Reference: PubChem BioAssay
